Data reported in the supplement of paper PMC11732987, “Enantioselective OTUD7B fragment discovery through chemoproteomics screening and high-throughput optimisation” (Communications Chemistry, 2025).

Experiments:
Experiment in all cases: log2 ratio of Biotin-Ahx-Ub-VS probe labelling (fragment/DMSO); higher = less target engagement (more negative = stronger competition), active = hit call of the paper (q ≤ 0.05, log2 ratio ≤ -1)
Details in all cases: compound concentration: 200 uM; treatment time: 3 h
[1] = molecular target: T1, USP42 (UniProt Q9H9J4)
T1 sequence (whole entry): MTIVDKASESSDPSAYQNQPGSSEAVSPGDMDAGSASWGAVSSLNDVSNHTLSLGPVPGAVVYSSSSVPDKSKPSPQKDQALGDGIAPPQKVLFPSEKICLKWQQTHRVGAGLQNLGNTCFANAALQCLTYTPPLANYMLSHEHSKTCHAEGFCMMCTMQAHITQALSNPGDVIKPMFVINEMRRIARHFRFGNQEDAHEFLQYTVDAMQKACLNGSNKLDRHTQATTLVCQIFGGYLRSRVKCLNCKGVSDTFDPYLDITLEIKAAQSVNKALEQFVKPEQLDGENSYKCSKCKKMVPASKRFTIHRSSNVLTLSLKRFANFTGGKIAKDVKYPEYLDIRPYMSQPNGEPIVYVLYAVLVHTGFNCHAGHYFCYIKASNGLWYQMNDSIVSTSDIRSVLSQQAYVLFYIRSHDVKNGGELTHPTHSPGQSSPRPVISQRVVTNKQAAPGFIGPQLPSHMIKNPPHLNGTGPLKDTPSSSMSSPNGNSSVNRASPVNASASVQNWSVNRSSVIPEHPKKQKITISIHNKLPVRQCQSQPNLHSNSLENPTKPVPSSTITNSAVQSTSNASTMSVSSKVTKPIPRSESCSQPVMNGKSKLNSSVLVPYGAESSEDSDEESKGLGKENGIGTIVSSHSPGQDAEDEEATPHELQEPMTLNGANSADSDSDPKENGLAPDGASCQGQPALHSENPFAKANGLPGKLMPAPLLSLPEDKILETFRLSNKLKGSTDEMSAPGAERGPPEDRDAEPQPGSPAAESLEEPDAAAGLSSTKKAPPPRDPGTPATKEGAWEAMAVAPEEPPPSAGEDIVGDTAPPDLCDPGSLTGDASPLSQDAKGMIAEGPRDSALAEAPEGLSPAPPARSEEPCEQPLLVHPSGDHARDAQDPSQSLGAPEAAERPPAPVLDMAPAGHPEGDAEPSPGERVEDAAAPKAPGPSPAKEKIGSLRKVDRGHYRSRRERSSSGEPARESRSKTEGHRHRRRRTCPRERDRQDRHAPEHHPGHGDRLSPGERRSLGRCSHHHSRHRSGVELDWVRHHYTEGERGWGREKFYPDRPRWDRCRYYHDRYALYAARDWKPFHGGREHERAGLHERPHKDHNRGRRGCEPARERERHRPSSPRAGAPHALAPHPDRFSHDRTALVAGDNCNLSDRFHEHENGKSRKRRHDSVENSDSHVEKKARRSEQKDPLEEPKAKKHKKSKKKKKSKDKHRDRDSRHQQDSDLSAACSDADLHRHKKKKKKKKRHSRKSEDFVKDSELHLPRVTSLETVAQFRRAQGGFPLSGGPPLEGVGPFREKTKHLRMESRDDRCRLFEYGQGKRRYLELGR
How it was run: (§1)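 HEK293T lysate, 495 µg per sample in Tris/CHAPS/IGEPAL buffer with protease inhibitors, was treated in triplicate with fragment at 200 µM or vehicle for 3 h and then with Biotin-Ahx-Ub-VS at 0.5 µM final for 1 h. Labelled DUBs were NeutrAvidin-enriched, digested with LysC and trypsin, and run by diaPASEF LC-MS/MS. Spectronaut label-free quantities were global-median-normalised, and values are average log2 fragment/vehicle ratios by unpaired t-test on proteins with ≥2 unique peptides.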

[2] = molecular target: USP46 (UniProt P62068)
Chain of USP46 (P62068 whole entry): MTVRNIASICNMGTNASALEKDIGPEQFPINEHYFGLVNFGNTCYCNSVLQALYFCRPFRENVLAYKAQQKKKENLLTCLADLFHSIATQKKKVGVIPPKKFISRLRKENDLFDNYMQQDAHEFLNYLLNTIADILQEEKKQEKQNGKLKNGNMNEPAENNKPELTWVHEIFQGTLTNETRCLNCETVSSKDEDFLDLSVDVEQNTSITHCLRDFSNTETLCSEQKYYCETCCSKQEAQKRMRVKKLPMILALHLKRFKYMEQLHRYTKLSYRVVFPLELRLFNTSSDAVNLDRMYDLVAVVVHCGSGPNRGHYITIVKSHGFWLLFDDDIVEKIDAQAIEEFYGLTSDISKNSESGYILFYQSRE
How it was run: as §1

[3] = molecular target: T2, USP47 (UniProt Q96K76)
T2 sequence (whole entry): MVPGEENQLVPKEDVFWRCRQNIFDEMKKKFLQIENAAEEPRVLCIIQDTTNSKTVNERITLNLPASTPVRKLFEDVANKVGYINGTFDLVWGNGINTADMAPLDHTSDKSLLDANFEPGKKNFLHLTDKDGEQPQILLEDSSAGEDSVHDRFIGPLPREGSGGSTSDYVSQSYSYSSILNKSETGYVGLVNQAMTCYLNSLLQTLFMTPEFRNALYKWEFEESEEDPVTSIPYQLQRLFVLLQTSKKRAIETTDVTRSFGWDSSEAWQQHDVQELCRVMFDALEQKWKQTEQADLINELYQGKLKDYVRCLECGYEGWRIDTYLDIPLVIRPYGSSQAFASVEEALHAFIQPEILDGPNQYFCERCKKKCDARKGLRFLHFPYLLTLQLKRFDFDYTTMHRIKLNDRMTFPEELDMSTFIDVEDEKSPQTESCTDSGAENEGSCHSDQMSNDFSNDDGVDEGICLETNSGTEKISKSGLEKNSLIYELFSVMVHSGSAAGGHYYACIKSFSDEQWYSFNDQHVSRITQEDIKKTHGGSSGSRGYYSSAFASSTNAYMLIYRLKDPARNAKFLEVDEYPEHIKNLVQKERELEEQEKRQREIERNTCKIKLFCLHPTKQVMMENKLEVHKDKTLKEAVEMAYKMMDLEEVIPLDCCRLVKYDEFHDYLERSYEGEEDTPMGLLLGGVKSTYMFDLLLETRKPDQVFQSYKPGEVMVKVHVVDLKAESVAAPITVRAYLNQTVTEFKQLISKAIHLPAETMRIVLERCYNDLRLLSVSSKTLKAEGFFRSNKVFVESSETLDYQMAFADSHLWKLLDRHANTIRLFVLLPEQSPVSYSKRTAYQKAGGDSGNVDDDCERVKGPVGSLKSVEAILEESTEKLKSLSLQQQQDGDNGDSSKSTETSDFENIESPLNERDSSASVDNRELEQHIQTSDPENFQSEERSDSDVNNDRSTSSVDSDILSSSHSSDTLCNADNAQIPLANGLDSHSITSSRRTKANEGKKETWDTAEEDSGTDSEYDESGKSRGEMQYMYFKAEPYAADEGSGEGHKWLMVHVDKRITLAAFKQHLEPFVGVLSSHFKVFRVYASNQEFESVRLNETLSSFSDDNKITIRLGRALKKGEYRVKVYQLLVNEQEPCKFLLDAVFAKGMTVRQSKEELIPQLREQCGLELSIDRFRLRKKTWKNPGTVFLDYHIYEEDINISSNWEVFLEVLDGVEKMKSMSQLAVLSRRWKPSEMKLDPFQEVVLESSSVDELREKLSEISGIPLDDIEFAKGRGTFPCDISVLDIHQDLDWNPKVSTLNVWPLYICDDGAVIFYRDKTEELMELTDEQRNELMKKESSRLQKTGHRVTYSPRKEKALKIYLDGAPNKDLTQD
How it was run: as §1

[4] = molecular target: T3, USP48 (UniProt Q86UV5)
T3 sequence (whole entry): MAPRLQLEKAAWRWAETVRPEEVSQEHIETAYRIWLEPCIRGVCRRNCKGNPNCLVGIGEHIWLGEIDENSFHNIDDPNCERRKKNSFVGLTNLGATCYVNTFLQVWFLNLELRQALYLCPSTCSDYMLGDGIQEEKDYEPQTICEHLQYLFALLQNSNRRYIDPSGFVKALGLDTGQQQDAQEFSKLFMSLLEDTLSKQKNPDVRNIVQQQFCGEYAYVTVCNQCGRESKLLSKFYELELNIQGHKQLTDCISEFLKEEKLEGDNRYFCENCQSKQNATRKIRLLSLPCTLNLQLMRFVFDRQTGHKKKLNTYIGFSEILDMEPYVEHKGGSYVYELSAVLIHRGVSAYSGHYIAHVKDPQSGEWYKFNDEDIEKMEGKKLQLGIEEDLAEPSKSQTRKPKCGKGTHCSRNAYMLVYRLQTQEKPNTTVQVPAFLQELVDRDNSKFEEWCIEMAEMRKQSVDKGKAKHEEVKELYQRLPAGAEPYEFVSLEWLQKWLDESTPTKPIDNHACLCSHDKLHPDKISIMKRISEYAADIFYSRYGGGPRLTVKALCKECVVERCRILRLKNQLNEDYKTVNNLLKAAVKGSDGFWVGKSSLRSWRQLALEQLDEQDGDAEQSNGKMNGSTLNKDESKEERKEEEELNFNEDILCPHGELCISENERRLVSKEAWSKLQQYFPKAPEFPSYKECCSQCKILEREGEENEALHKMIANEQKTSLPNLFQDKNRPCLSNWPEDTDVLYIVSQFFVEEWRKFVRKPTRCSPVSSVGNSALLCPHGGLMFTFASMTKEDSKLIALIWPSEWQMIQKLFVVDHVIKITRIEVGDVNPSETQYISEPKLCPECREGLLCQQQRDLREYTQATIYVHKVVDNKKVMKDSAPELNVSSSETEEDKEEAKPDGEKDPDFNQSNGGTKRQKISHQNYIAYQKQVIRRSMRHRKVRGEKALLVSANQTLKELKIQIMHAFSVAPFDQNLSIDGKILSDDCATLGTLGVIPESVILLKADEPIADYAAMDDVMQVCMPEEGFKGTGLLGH
How it was run: as §1

[5] = molecular target: T4, USP5 (UniProt P45974)
T4 sequence (whole entry): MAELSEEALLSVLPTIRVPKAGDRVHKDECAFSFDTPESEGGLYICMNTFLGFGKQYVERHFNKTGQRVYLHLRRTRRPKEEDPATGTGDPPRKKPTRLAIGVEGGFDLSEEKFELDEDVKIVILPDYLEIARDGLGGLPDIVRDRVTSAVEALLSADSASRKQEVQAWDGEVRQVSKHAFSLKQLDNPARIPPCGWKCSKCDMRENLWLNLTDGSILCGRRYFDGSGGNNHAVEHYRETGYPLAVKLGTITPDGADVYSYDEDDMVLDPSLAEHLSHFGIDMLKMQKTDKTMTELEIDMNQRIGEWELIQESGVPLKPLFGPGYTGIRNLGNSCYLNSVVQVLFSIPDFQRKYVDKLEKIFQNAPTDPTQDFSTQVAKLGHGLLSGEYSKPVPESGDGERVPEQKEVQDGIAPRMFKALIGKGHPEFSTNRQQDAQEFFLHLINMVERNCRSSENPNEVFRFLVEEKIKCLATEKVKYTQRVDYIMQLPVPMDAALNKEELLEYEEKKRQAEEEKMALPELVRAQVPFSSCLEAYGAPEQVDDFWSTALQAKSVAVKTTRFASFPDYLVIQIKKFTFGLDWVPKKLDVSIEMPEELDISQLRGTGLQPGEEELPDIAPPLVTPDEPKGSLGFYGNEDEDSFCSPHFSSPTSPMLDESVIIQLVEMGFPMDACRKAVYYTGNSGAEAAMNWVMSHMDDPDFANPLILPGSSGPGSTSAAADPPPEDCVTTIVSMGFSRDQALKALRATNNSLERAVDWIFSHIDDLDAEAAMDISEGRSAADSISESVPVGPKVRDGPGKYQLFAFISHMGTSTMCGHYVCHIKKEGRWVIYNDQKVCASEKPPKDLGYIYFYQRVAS
How it was run: as §1

[6] = molecular target: USP54 (UniProt Q70EL1)
Chain of USP54 (Q70EL1 whole entry): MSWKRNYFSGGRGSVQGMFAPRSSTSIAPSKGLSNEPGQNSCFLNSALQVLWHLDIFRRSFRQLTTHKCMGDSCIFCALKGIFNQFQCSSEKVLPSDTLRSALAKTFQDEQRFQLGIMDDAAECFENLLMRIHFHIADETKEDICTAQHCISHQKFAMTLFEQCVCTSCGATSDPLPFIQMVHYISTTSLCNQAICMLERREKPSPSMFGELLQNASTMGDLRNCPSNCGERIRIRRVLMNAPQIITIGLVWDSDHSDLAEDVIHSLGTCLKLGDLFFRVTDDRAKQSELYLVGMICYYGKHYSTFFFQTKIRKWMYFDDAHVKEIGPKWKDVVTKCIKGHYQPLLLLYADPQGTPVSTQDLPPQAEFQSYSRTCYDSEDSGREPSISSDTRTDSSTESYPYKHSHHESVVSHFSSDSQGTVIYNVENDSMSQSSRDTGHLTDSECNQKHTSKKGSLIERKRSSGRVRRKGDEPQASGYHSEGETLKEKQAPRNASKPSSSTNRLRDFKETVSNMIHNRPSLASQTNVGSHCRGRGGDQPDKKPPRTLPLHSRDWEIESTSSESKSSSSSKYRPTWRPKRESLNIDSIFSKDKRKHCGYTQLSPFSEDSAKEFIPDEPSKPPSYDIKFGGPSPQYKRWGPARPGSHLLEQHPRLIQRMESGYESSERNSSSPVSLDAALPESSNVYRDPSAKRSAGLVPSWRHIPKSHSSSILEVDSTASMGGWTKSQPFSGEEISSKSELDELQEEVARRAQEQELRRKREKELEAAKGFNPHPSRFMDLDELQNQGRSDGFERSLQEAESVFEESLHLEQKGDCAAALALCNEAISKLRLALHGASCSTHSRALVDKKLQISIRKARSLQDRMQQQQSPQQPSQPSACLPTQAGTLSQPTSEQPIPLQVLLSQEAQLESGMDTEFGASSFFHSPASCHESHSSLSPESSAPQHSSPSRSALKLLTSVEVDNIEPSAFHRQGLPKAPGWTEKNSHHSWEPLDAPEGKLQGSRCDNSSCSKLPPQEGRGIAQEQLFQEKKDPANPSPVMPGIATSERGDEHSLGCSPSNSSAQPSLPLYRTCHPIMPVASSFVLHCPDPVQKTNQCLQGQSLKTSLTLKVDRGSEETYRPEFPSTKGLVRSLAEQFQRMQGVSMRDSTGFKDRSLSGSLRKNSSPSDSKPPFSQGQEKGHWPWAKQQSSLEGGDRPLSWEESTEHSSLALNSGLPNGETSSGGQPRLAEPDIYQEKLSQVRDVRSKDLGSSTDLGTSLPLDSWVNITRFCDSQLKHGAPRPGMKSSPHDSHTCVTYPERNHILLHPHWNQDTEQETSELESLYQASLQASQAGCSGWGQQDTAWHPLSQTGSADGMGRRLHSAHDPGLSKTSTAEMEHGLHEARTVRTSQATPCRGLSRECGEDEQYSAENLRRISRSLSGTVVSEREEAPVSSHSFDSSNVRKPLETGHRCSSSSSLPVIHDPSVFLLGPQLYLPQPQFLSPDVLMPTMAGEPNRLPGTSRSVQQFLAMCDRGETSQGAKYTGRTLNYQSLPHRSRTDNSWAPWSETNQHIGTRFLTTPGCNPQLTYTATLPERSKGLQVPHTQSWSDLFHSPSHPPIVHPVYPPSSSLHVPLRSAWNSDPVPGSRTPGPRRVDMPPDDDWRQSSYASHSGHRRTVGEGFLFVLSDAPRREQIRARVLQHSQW
How it was run: as §1

[7] = molecular target: USP7 (UniProt Q93009)
Chain of USP7 (Q93009 whole entry, looked up): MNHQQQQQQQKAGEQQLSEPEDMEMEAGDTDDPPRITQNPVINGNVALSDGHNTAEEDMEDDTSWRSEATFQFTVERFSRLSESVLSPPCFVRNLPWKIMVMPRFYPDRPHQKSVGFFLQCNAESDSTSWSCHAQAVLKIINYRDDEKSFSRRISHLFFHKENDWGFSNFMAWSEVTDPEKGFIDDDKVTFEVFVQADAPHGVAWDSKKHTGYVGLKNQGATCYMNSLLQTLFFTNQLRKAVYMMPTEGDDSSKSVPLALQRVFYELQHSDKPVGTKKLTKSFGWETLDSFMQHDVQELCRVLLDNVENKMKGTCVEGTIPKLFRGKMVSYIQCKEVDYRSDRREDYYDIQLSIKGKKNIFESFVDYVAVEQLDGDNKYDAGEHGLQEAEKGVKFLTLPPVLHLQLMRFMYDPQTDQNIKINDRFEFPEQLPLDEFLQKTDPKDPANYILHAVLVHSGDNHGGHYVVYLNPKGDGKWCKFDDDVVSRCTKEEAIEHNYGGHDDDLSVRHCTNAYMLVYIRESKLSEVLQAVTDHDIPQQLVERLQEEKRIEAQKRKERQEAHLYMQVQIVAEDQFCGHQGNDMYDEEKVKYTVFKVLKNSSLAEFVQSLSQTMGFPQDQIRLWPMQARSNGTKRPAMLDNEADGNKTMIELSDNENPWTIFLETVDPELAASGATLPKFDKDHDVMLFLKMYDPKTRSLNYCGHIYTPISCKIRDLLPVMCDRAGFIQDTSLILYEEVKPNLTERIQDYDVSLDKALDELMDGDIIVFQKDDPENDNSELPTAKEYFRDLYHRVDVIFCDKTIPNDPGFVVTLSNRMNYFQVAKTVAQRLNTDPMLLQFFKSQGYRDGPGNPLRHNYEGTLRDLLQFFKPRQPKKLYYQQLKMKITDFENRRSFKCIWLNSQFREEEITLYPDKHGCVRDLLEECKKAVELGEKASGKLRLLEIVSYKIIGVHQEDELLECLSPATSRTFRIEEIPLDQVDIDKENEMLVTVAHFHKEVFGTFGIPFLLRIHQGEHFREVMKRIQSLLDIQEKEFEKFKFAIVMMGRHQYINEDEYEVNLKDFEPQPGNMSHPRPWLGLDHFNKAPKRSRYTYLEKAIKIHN
How it was run: as §1

[8] = molecular target: T5, USP8 (UniProt P40818)
T5 sequence (whole entry): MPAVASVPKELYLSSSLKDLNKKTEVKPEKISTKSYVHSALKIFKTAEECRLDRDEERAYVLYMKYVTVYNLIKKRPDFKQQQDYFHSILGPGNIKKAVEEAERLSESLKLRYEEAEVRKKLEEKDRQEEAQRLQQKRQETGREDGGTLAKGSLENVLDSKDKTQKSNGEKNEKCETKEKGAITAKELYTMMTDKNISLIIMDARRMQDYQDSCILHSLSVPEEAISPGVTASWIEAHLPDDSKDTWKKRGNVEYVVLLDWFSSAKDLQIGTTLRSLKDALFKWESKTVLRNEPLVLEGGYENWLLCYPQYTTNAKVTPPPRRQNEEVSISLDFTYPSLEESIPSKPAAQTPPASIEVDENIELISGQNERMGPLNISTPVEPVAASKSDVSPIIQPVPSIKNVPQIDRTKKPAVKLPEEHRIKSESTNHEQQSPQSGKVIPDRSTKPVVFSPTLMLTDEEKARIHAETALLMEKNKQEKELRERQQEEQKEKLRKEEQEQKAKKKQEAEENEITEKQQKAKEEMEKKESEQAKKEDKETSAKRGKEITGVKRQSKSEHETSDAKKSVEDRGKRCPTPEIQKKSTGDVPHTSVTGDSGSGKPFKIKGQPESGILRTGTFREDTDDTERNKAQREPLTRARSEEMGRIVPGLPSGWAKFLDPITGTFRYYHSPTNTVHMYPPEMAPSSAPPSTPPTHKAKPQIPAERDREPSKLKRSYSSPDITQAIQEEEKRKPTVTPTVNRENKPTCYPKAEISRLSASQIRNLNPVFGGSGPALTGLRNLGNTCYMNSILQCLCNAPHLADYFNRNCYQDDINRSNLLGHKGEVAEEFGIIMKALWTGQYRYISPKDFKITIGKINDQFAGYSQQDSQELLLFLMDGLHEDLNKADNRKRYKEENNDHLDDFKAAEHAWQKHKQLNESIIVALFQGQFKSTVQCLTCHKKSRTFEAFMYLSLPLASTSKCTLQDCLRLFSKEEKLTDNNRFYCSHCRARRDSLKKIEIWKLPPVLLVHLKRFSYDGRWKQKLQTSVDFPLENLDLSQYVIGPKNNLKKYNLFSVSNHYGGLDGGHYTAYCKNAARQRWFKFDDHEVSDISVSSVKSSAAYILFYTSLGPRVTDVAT
How it was run: as §1

[9] = molecular target: USP9X (UniProt Q93008)
How it was run: as §1

[10] = molecular target: UniProt O00487
Chain of UniProt O00487 (O00487 whole entry): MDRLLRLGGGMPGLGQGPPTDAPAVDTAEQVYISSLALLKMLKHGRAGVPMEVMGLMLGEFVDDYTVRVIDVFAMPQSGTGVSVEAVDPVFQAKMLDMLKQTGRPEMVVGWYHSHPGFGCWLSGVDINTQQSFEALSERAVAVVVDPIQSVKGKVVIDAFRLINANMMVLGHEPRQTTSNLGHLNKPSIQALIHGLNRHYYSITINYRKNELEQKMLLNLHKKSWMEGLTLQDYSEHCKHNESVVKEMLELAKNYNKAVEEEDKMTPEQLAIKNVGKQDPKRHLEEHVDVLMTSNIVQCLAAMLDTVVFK
How it was run: as §1

Measured: log2 ratio of Biotin-Ahx-Ub-VS probe labelling

CNC(=O)C1CCN(C(=O)CCl)CC1
inactive: [1] 0.308 | [2] 0.0795 | [3] 0.356 | [4] -0.0361 | [5] -0.203 | [6] 0.32 | [7] -0.171 | [8] -0.00406 | [9] -0.107 | [10] 0.144

CN(CCc1ncc(Br)cn1)C(=O)CCl.Cl
inactive: [1] 0.325 | [2] -0.136 | [3] -0.331 | [4] -0.46 | [5] 0.24 | [6] 0.619 | [7] -0.266 | [8] -0.602 | [9] -0.319 | [10] -0.0172

CN1C(=O)c2ccc(NC(=O)CCl)cc2C1=O
inactive: [1] 0.714 | [2] -0.152 | [3] -0.217 | [4] -0.208 | [5] -0.508 | [6] 0.112 | [7] -0.743 | [8] -0.236 | [9] -0.202 | [10] 0.0214

CC(NC(=O)CCl)c1cnn(C2CC2)c1 (stereo not given)
inactive: [1] 0.309 | [2] -0.113 | [3] -0.514 | [4] 0.0173 | [5] -0.392 | [6] 0.76 | [7] -0.323 | [8] -0.373 | [9] -0.227 | [10] -0.0263
